In PubChem BioAssay AID1224904 (Broad Institute, 2016) one finds activity change, negative = inhibition and Gaussia minus Italica difference data, which are given here for 27 molecules.

The nature of the assay: DUX4 transcriptional activity inhibition in cells – 293T cells, Gaussia and Italica luciferase, primary screen (AID 1224904).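 As to activity change, negative = inhibition: 0% = median of neutral control wells and -100% = median of positive control wells.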 The conditions noted are these: 293T-iDUX4 ZSCAN4-Gaussia luciferase reporter, 24 h, stronger effect = lower value, concentration not given here; for Gaussia minus Italica difference: measured here: selective DUX4 reporter inhibition.
The mark [1] stands for this setting: measured here: Italica tet-on control reporter.

Hit rate of the full screen: of about 37,000 compounds, about 290 (0.78%) were called active. Roughly 10% stayed inconclusive and do not appear here.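 The calls were made as follows: active = mean inhibition of at least 10% in the main channel, exceeding the control channel by a set limit; inconclusive = inhibition of 10% or more but channel gap under a set limit; inactive = mean inhibition below 10%.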 The sample as a whole holds a higher share of actives than the screen did.

`Cc1ccccc1S(=O)(=O)Nc1ccc2c(c1)C(=O)N(C)[C@@H]1CC[C@@H](CC(=O)O)O[C@@H]1CO2`: the activity change, negative = inhibition is -2.51% (inactive) and the Gaussia minus Italica difference was -1.73%. Moreover, the activity change, negative = inhibition under setting [1] turned out to be -0.782%.
Taken in the same sequence, the figures for `CCC(=O)N1[C@H](CO)[C@@H]2c3ccccc3N(S(=O)(=O)c3ccccc3C)C[C@@H]21` were -0.934% (inactive), -0.0907% and -0.843%.
For the molecule `C[C@@H]1CN([C@@H](C)CO)C(=O)c2c(c3ccccc3n2C)-c2ccccc2CO[C@@H]1CN(C)Cc1ccc2c(c1)OCCN2C`, the activity change, negative = inhibition was -2.06% (inactive) and the Gaussia minus Italica difference is -4.27%. Also, the activity change, negative = inhibition under setting [1] worked out at 2.22%.
Taken in the same sequence, the figures for `C/C=C/c1ccc([C@H]2[C@@H](CO)N(C(=O)CN(C)C)C23CN(C(=O)C2CCCC2)C3)cc1` were -0.233% (inactive), 6.47% and -6.7%.
Taken in the same sequence, the figures for `C[C@@H]1CN([C@@H](C)CO)C(=O)c2c(c3ccccc3n2C)-c2ccccc2CO[C@H]1CN(C)C(=O)C1CC1` were 7.74% (inactive), -6.9% and 14.6%.
Taken in the same sequence, the figures for `CN1C(=O)c2cc(NC(=O)Nc3ccccc3F)ccc2OC[C@H]2O[C@@H](CC(=O)Nc3cccc(Cl)c3)CC[C@@H]21` were 2.01% (inactive), 0.199% and 1.81%.
Consider `CNC[C@H]1Oc2ncc(C#Cc3ccccc3F)cc2C(=O)N([C@H](C)CO)C[C@H]1C`, for which the activity change, negative = inhibition is -2.73% (inactive) and the Gaussia minus Italica difference was -1.72%. Further, the activity change, negative = inhibition under setting [1] worked out at -1.01%.
Taken in the same sequence, the figures for `CCC(=O)N1CC2(C1)CN(Cc1nccs1)[C@@H](CO)c1c2c2ccc(OC)cc2n1C` were 20% (inactive), 17.3% and 2.76%.
Taken in the same sequence, the figures for `COCC(=O)Nc1ccc2c(c1)C(=O)N(C)[C@@H]1CC[C@@H](CC(=O)NCCCN(C)C)O[C@@H]1CO2` were -2.75% (inactive), -2.33% and -0.412%.
On to `Cc1noc(C)c1NC(=O)N[C@@H]1C=C[C@H](CC(=O)N2CCCCC2)O[C@H]1CO`, for which the activity change, negative = inhibition was 5.84% (inactive) and the Gaussia minus Italica difference is 4.2%. The activity change, negative = inhibition under setting [1] is 1.64%.
Taken in the same sequence, the figures for `Cc1cc(C(=O)Nc2ccc3c(c2)C(=O)N(C)[C@H]2CC[C@H](CC(=O)NCC(F)(F)F)O[C@@H]2CO3)no1` were -3.18% (inactive), -4.67% and 1.49%.
Taken in the same sequence, the figures for `O=C(C1CCCC1)N1CC2(C1)[C@H](c1ccccc1)[C@H](CO)N2CCC(F)(F)F` were -0.604% (inactive), -3.36% and 2.75%.
Consider `COc1cccc(CNC(=O)[C@@H]2[C@@H](CO)[C@@H]3Cn4c(ccc(-c5ccncc5)c4=O)[C@H]2N3C(C)=O)c1`, for which the activity change, negative = inhibition is -3.74% (inactive) and the Gaussia minus Italica difference was -0.373%. Besides, the activity change, negative = inhibition under setting [1] is -3.37%.
Taken in the same sequence, the figures for `Cc1ccccc1S(=O)(=O)N(C)C[C@@H]1OCc2ccccc2-c2c(n(C)c3ccccc23)C(=O)N([C@H](C)CO)C[C@H]1C` were -34% (active), -27.3% and -6.75%.
Taken in the same sequence, the figures for `CN(C)c1ccc2c(c1)[C@H]1C[C@H](CC(=O)O)O[C@H](CO)[C@H]1O2` were 1.12% (inactive), -5.64% and 6.76%.
For the molecule `O=C(CCN1CCCCC1)NCC[C@@H]1CC[C@H](NS(=O)(=O)c2cccc(Cl)c2)[C@H](CO)O1`, the activity change, negative = inhibition is 5.38% (inactive) and the Gaussia minus Italica difference was 12.6%. Further, the activity change, negative = inhibition under setting [1] was -7.23%.
Taken in the same sequence, the figures for `CCC(=O)Nc1ccc2c(c1)C(=O)N(C)C[C@H](OC)[C@@H](C)CN(Cc1nccs1)[C@H](C)CO2` were -5.35% (inactive), -10% and 4.67%.
Taken in the same sequence, the figures for `CC=Cc1ccc2n(c1=O)C[C@@H]1[C@@H](CO)[C@H](C(=O)NCCCN3CCOCC3)[C@H]2N1Cc1cocn1` (mixture of isomers) were -1.75% (inactive), -6.07% and 4.32%.
Taken in the same sequence, the figures for `O=C([C@H]1[C@H](CO)[C@H]2Cn3c(cccc3=O)[C@@H]1N2Cc1cocn1)N1CCCCC1` were 0.941% (inactive), -0.343% and 1.28%.
As for `CO[C@H]1CN(C)C(=O)c2ccc(NC(=O)c3cccc(F)c3)cc2OC[C@@H](C)N(C(C)=O)C[C@@H]1C`, the activity change, negative = inhibition was 1.79% (inactive) and the Gaussia minus Italica difference was -0.333%. The activity change, negative = inhibition under setting [1] came to 2.12%.
Consider `CO[C@H]1CN(C)C(=O)c2ccc(NS(C)(=O)=O)cc2OC[C@@H](C)N(Cc2ccccc2)C[C@@H]1C`, for which the activity change, negative = inhibition is 3.45% (inactive) and the Gaussia minus Italica difference came out at 1.71%. The activity change, negative = inhibition under setting [1] was 1.74%.
Taken in the same sequence, the figures for `C[C@@H]1CN([C@@H](C)CO)C(=O)c2c(c3ccccc3n2C)-c2ccccc2CO[C@@H]1CN(C)S(=O)(=O)CC(F)(F)F` were 18.5% (inactive), 17.3% and 1.21%.
Taken in the same sequence, the figures for `CN1c2ccc(Br)cc2[C@@H]2[C@@H](CCN2C(=O)Cc2ccccc2)[C@@H]1CO` were 6.02% (inactive), 2.29% and 3.73%.
Taken in the same sequence, the figures for `C/C=C/c1ccc2c(c1)O[C@@H](CN(C)C(=O)c1ccccn1)[C@H](C)CN([C@@H](C)CO)S2(=O)=O` were -2.65% (inactive), -6.3% and 3.66%.
In the case of `Cc1ccccc1-c1ccc([C@H]2[C@H](CO)N3C(=O)CN(C(=O)c4cccnc4)C[C@@H]23)cc1`, the activity change, negative = inhibition is 6.89% (inactive) and the Gaussia minus Italica difference is -4.8%. Further, under setting [1], the activity change, negative = inhibition was found to be 11.7%.
Taken in the same sequence, the figures for `N#C[C@@H]1N[C@@H](CO)[C@@H]1c1ccc(C#Cc2ccccc2F)cc1` were 0.819% (inactive), 0.167% and 0.652%.
Taken in the same sequence, the figures for `CCN(C[C@@H]1[C@H](c2ccccc2)[C@@H](CO)N1CC1CC1)C(=O)c1ccccn1` were -3.34% (inactive), -1.49% and -1.85%.
